Screening results: PubChem, National Center for Advancing Translational Sciences (NCATS)
Hits are enriched below; roughly 19% of the tested compounds scored in any of these assays.
DT40 TDP1 CPT: growth inhibition of DT40 Tdp1-/-;hTDP1 cells with camptothecin (screen for TDP1 inhibitors). chicken DT40 Tdp1-/-;hTDP1 cells + 20 nM CPT, ATP luminescence, 48 h. Potency, µM (doses to about 46.2 µM), for the others: top-dose activity change, negative = growth inhibition, hits mostly inhibitors. AID 686979. hit rate 12% among 420,000; further: potency means the concentration at half of the fitted maximal effect; nearly all actives have a fitted effect of over 55% in size
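Chicken DT40 Tdp1-/- cells complemented with human TDP1, 400 cells/well, exposed to compounds plus 20 nM camptothecin for at least 48 h at 37 C; viability read as ATP content by CellTiter-Glo luminescence.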
TDP1 cell noCPT: qHTS for Inhibitors of human tyrosyl-DNA phosphodiesterase 1 (TDP1): qHTS in cells in absence of CPT; DT40 Tdp1-/- hTDP1 cells, no CPT, ATP luminescence, 48 h; Potency, µM (highest dose often 46.2 µM), for inactives: at the highest dose activity change, negative = growth inhibition, usual class: inhibitors; hit rate 15% among 420,000; AID 686978, 2013; further: potency means the concentration at half of the fitted maximal effect; nearly all actives have a fitted effect of over 55% in size
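Growth kinetics read by CellTiter-Glo luminescence after ≥48 hr at 37 °C. Cells: DT40 Tdp1-/- stably carrying human TDP1, 400 per well, compound exposure in the absence of CPT (DMSO vehicle).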
IL1B secr inh: inhibitors of inflammasome signaling (IL-1 beta secretion) | THP-1 LPS/ATP IL-1B secretion, AlphaLISA, 16 h; stronger effect = lower value | activity change, % at 57.5 µM | hit rate 4.7% among 360,000; in the data active means activity change below about -50%; inconclusive means mostly about -30% to -49%
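Secreted IL-1B measured by AlphaLISA bead assay after 16 h compound exposure of THP-1 cells; compounds (final up to 57.5 uM) added 1 h before LPS (250 ng/mL) and ATP (1.25 mM) stimulation; lower signal means less secretion.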
ELG1 repair inh: blocks ELG1-dependent DNA repair in HEK293T cells. Potency, µM (doses to about 46.1 µM), inactives show at the highest dose activity change, negative = inhibition, most hits filed as inhibitors. HEK293T ELG1-luciferase reporter, luminescence, 16 h; DNA damage induced by 5-fluorouridine. hit rate 2.3% among 330,000. AID 504467; further: potency means the concentration at half of the fitted maximal effect; nearly all actives have a fitted effect of over 55% in size
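Quantitative HTS, concentration-response format. 2,000 cells/well co-treated with 5-fluorouridine and compound, 16 hr in 5% CO2 at 37 °C; ONE-Glo luminescence read after 30 min.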
Giardia kill: kills Giardia lamblia | activity change, % at 7.66 µM, hits read low | hit rate 0.15% among 340,000 | Giardia lamblia trophozoite viability; in the data active means activity change below about -80%; inconclusive means between about -30% and that limit;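 further: parasites exposed to compound for two days anaerobically before the ATP read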
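Viability, read as ATP luminescence: trophozoites at 100 cells/well, compound added, 48 hrs anaerobic at 37 deg C, then 15-30 min room-temperature development before reading.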
TDP1 block: blocks human tyrosyl-DNA phosphodiesterase 1 | hit rate 0.28% among 350,000 | Q9NUW8 | Potency, µM (top dose mostly 130 µM), without a hit: at the top dose activity change, negative = inhibition, hits mostly inhibitors | AID 485290 | recombinant TDP1, AlphaScreen DNA substrate cleavage; further: potency means the concentration at half of the fitted maximal effect; nearly all actives have a fitted effect of over 40% in size
Target sequence (Q9NUW8 whole entry, looked up): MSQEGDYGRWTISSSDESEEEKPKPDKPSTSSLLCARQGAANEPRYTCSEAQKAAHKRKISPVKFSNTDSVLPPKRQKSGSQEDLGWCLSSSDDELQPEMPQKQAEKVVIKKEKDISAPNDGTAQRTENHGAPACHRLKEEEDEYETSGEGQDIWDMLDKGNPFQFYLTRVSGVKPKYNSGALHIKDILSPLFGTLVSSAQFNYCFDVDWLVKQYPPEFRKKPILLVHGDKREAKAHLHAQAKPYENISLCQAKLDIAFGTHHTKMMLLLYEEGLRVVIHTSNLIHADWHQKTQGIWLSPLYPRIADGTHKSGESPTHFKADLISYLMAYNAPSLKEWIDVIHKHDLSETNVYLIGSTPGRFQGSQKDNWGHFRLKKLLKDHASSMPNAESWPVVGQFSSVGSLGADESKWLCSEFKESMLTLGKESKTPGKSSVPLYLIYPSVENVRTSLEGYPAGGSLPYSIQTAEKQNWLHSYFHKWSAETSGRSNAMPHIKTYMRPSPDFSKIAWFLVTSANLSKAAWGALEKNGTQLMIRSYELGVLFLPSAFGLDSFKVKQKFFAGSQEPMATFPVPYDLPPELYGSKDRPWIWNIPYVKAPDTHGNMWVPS
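Recombinant E. coli-expressed Tdp1 (1 nM) preincubated with compound 15 min at RT, then 5'-biotin/3'-phosphotyrosine-FITC DNA substrate (15 nM) added for 5 min. AlphaScreen beads (10 ug/ml) added, 10 min RT; tyrosine-FITC cleavage read as signal loss.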
Active calls of the source: *; u = inconclusive; x = not tested or not shown; [ ] = dose if it differs, or a comment. Unless noted, the call rests on the fitted dose curve; in most records, active means well fitted curve in the direction sought with a large enough effect; inconclusive means small, poorly fitted or top-dose-only effect, or another doubt; inactive means no such curve, though single readings can be large; an effect the other way counts as inactive or inconclusive. On the % scale 0 is the no-effect control and ±100 the full control effect.

SMILES	DT40 TDP1 CPT	TDP1 cell noCPT	IL1B secr inh	ELG1 repair inh	Giardia kill	TDP1 block
CC(=O)N[C@H]1[C@H](Oc2ccc3c(c2)CCC2C3CC[C@]3(C)C(=O)CCC23)O[C@H](CO)[C@@H](O)[C@@H]1O (some centres undefined)	-1%	-26%	59	-14%	4	x
CC(=O)Nc1cccc(-c2ccnc3c2CC(C)(C(=O)Nc2ccc(C(C)C)cc2)O3)c1 (centres undefined)	u	u	-60*	x	x	x
CC(C)(C)C(=O)NC(=S)Nc1ccc(Cc2ccncc2)cc1	u	u	-65*	u	-21	5%
Cc1ccc(C(=O)C2CCN(CC(=O)Nc3nc(C)cs3)CC2)cc1	21µM*	16µM*	-3	u	9	3%
O=C(CSc1cccc[n+]1[O-])Nc1ccccc1Oc1ccccc1	0.92µM*	1.5µM*	-102*	-11%	18	0%
COc1ccc(NC(=O)c2cccnc2NCCc2ccccc2)cc1	21µM*	u	-3	-18%	1	0%
CC(=O)C12CCCCC1CC1[C@@H]3CC(C)C4=CC(=O)CC[C@]4(C)C3CC[C@@]12C (some centres undefined)	u	15µM*	11	-27%	9	x
COc1ccc(Cn2c(C3CC3)nc3ccc(NC(=O)c4cccnc4)cc3c2=O)cc1	7.3µM*	10µM*	-70*	-23%	5	x
Cc1nnn(C23C[C@@H]4C[C@@H](CC(C(=O)N5CCN(c6ccccc6)CC5)(C4)C2)C3)n1	18µM*	13µM*	-6	23µM*	-22	1%
Cc1ccc(OCC(=O)c2c[nH]c3ccccc23)c([N+](=O)[O-])n1	-26%	4%	42	u	-20	3%
Cc1cccc(CCNC(=O)Cn2ncc3c([nH]c4ccccc43)c2=O)c1	-15%	19%	16	0%	-7	1%
C#CCOCCOCCOCCNc1nc(N2CCN(C(=O)[C@H](CCCCN)n3cc(CCCC)nn3)CC2)nc(N2CCN(C(=O)[C@H](CCCCN)n3cc(CCC(=O)O)nn3)CC2)n1	-3%	5%	38	21%	-9	3%
CCOc1ccc(NC(=O)c2nnn(-c3ccc(F)c(Cl)c3)c2C)cc1	-26%	-26%	x	x	x	11%
Cc1ccc(OCc2cc(C(=O)NCc3cn4ccccc4n3)no2)cc1C	-23%	15%	-9	-3%	-4	5%
C[C@]12CC[C@@H]3c4ccc(O)cc4CC[C@H]3[C@@H]1C[C@H](O)C2O (some centres undefined)	x	x	x	x	x	0%
COC(=O)CCN1CCC2CC1c1cc(-c3cccc(C)c3)ccc12 (centres undefined)	u	-15%	-8	x	3	x
Cc1cccnc1NC(=O)c1ccc2c(c1)OCCO2	1%	-9%	-5	u	11	1%[0.505 µM]
CCOc1ccc(CNC(=O)C2CCCN(S(=O)(=O)N(C)c3ccc(F)cc3)C2)cc1OC (centres undefined)	15µM*	13µM*	x	x	x	1%
CCCCSCCCNC(=O)c1cn(CC)c2ccc(S(=O)(=O)N3CCCCCC3)cc2c1=O	u	u	x	x	x	5%
C[C@H]1CN([C@@H](C)CO)C(=O)CCCn2cc(nn2)CO[C@@H]1CN(C)S(=O)(=O)c1ccc(Oc2ccccc2)nc1	-39%	-39%	0	x	x	x
Nc1ccc(Cn2ccc3c4c(N)nc(N)nc4ccc32)cc1	u	0.13µM*	-99*	x	-7	x
COc1cccc(CNC(=O)c2c(OC)cc(=O)n3c2CCN(C(=O)c2ccc(Cl)cc2)CC3)c1	-1%	5%	x	x	x	x
Cc1ccccc1Cn1c(=O)n(CCCCC(=O)NCCc2ccccc2)c(=O)c2ccccc21	-21%	u	x	x	x	5%
CN1CCN(C(=O)NCC23CC4CC(CC(C4)C2)C3)CC1	-13%	-4%	-2	25%	u	-6%
COc1ccc(-c2ccc(=O)n(CC(=O)Nc3cc(OC)ccc3OC)n2)cc1	-4%	-18%	x	x	x	5%
SMILES	DT40 TDP1 CPT	TDP1 cell noCPT	IL1B secr inh	ELG1 repair inh	Giardia kill	TDP1 block
COC(=O)[C@]12CCCCC=C1N(Cc1ccccc1)C(=O)[C@H](CC(=O)NCc1cccc(C(F)(F)F)c1)C2	u	u	-18	x	x	x
COCC1CCCCN1C(=O)c1cc(COc2ccc3ncccc3c2)on1 (centres undefined)	1.2µM*	0.92µM*	17	u	10	0%
CC(C)NC(=O)c1ccccc1NC(=O)/C=C/c1ccc([N+](=O)[O-])cc1	-2%	0%	11	0%	-3	1%
O=C(Nc1cccc(C(F)(F)F)c1)C1CCN(S(=O)(=O)c2cccnc2)CC1	u	21µM*	9	-6%	-19	0%
CCOC(=O)Nc1cc(NC(=O)OCC)c(C)nc1C	-4%	10%	0	5%	1	2%
COc1ccc(N2CCN(C(=O)C3CCC(Cn4c(=S)[nH]c5ccccc5c4=O)CC3)CC2)cc1 (centres undefined)	15µM*	23µM*	-8	u	-13	9%
CCN1CCCC1Cn1c(-c2ccccc2)nc2c(N3CCOCC3)nc(C)nc21 (centres undefined)	x	x	x	x	x	6%
CN1C(=O)CC(Nc2cccc3cccc(N)c23)C1=O (centres undefined)	-1%	-3%	17	u	23	7%
CCN1C(=O)/C(=C\C=C2/C=CC=CN2CC)SC1=S	u	29µM*	u	u	11	3%
COc1ccc(-c2c(-c3cc(OC)cc(OC)c3)sc3ccc(OC)cc23)cc1	-28%	-10%	-12	u	0	-3%
CCOC(=O)/C(C#N)=C/c1cc2ccc(C)cc2nc1Cl	4.1µM*	2.9µM*	24	u	2	3%
Cc1ccc2nc(NC(=O)c3ccc(Cl)s3)sc2c1	21µM*	u	-13	u	-6	1%
CCC1CCC2(CC1)NNC(=S)NN2	u	18µM*	12	u	-21	6%
CCCCCN1CSC(=S)N(Cc2ccccc2)C1	4.6µM*	3.7µM*	-95*	u	-5	0%
Cc1c(Cl)cccc1Nc1ncccc1C(=O)O	u	u	36	17%	-6	6%
